# TGFb SMAD3 inh: TGF-b pathway inhibition. HepG2 CAGA-GFP TGF-b/SMAD3 reporter, GFP fluorescence, 18 h; TGF-beta stimulated, 500 pg/mL final. hit rate 1.2% among 410,000. Potency, µM (doses to about 46.1 µM), inactives show at the top dose activity, negative = inhibition, actives largely listed as inhibitors; note: % is set by controls: 0 for no effect and ±100 for the full control effect; nearly all actives have a fitted effect of over 65% in size
#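 First, reporter cells (HEPG2 CAGA-GFP) rested 2 h at 37 degrees C. Next, compounds were pinned in and TGF-beta added to 500 pg/mL final. After 18 h, GFP was imaged per cell and summed per well.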
# HepG2 tox-1: counter-screen for TGF-b inhibitors: cytotoxicity in HepG2 cells; hit rate 0.76% among 410,000; AID 588856; HepG2 CAGA-GFP viability, ATP luminescence, 18 h; Potency, µM (series often up to 46.1 µM), inactives show top-dose activity change, negative = cytotoxicity, actives largely listed as cytotoxic
#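 HepG2 CAGA-GFP cells (1000/well, DMEM with 1% FBS) received compound, then TGF-beta at 500 pg/mL final, and were incubated 18 hours at 37 degrees C. Viability was read by CellTiter-Glo luminescence. Media-only wells were set as complete cell-killing and DMSO as no toxicity.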
# ATXN2 expr inh: ATXN2 expression inhibition. AID 1745845. hit rate 0.72% among 360,000. Potency, µM (top dose mostly 57 µM), inactives show at the top dose activity change, negative = inhibition, hits mostly inhibitors. HEK-293 ATXN2-luciferase reporter, luminescence, 24 h; note: % is set by controls: 0 for no effect and ±100 for the full control effect; nearly all actives have a fitted effect of over 55% in size
#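 ATXN2-luciferase reporter cells (luciferase flanked by upstream and downstream ATXN2 gene portions) were treated 24 h at 37 °C with compounds at up to 57 uM. SteadyGlo luminescence gave expression; GF-AFC fluorescence gave viability.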
# 12-LOX inh: inhibitors of human 12S-lipoxygenase ALOX12 | P18054 | purified 12hLO, xylenol orange hydroperoxide absorbance | Potency, µM (titrated, usually from 108 µM), without a hit: at the top dose activity change, negative = inhibition, usual class: inhibitors | hit rate 1.1% among 580,000; note: % is set by controls: 0 for no effect and ±100 for the full control effect
# Target sequence (P18054 whole entry, looked up): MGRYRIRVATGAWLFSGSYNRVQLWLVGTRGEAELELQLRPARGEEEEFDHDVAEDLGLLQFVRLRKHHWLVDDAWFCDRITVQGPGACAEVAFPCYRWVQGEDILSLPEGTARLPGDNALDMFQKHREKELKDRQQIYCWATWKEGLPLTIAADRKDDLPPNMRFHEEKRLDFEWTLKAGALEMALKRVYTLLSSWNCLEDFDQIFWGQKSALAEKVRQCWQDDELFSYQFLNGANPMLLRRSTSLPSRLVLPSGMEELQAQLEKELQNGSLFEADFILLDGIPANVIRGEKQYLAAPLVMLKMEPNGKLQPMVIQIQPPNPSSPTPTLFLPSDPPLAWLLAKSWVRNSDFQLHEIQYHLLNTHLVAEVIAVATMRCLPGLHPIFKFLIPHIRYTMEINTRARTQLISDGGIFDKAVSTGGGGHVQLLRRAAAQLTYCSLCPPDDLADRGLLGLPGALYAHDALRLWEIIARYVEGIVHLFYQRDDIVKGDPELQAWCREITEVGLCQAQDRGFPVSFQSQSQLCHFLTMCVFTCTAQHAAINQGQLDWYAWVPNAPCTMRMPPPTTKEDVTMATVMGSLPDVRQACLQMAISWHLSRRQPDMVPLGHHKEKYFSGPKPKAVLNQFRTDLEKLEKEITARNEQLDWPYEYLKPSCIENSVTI
#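 Hydroperoxide product was detected by ferrous iron/xylenol orange as the 573 to 405 nm absorbance ratio. Arachidonic acid at 40 uM (final) was turned over for 30 min at room temperature by 150 nM human 12hLO, pH 7.0 Hepes buffer, after 15 min compound preincubation.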
# S2 tox: viability counter-screen for ATXN expression inhibitors | S2 cells (HEK-293 line with an ATXN2-luciferase reporter) viability, CellTiter-Fluor protease fluorescence, 24 h | Potency, µM (series often up to 56.7 µM), usual class: cytotoxic | hit rate 0.49% among 400,000; note: nearly all actives have a fitted effect of over 40% in size
# TGFb confirm: confirmation of TGF-b signaling inhibitors in HepG2 reporter cells; Potency, µM (titrated, usually from 46.1 µM), without a hit: at the top dose activity, negative = inhibition, hits mostly inhibitors; hit rate 63% among 1,600; shares compounds with TGFb SMAD3 inh; AID 720534; HepG2 CAGA-GFP TGF-b reporter, GFP fluorescence, 18 h; cells stimulated with TGF-beta, 500 pg/mL; note: % is set by controls: 0 for no effect and ±100 for the full control effect; nearly all actives have a fitted effect of over 65% in size
# HepG2 tox-2: counter-screen for TGF-b inhibitors: cytotoxicity in HepG2 cells; AID 720535; hit rate 27% among 1,600; HepG2 CAGA-GFP viability, ATP luminescence, 18 h; cells stimulated with TGF-beta, 500 pg/mL; Potency, µM (series often up to 46.1 µM), inactives show at the highest dose activity, negative = cytotoxicity, most hits filed as inhibitors; shares compounds with TGFb SMAD3 inh; note: % is set by controls: 0 for no effect and ±100 for the full control effect; nearly all actives have a fitted effect of over 70% in size
# CCL64 TGFb inh: blocks TGF-b signaling in CCL64 reporter cells; shares compounds with TGFb SMAD3 inh; CCL64 CAGA-GFP reporter, TGF-b stimulated, GFP fluorescence, 18 h; Potency, µM (highest dose often 46.1 µM), inactives show top-dose activity, negative = inhibition, usual class: inhibitors; hit rate 41% among 1,600; AID 720536; note: nearly all actives have a fitted effect of over 65% in size
# COP TGFb inh: TGF-b inhibition validated with COP promoter | hit rate 3% among 1,600 | HepG2 COP-GFP TGF-b reporter, GFP fluorescence, 18 h; cells stimulated by added recombinant TGF-beta | shares compounds with TGFb SMAD3 inh | Potency, µM (highest dose often 46.1 µM), without a hit: top-dose activity, negative = inhibition, actives largely listed as inhibitors; note: nearly all actives have a fitted effect of over 70% in size
# Starred values were filed as active, the others as inactive; i = inactive; ? = inconclusive; · = not tested or not shown; ! = a repeat was not active; [ ] = another dose, or the depositor's remark. An excerpt weighted towards active compounds, which were near 2.7% of everything screened. Calls come from the whole dose curve; as a rule, active = well fitted curve in the direction sought with a large enough effect; inconclusive = small, poorly fitted or top-dose-only effect, or another doubt; inactive = no such curve, though single readings can be large; an effect the other way counts as inactive or inconclusive. Potency is the fitted concentration of half-maximal effect.
SMILES,TGFb SMAD3 inh,HepG2 tox-1,ATXN2 expr inh,12-LOX inh,S2 tox,TGFb confirm,HepG2 tox-2,CCL64 TGFb inh,COP TGFb inh
CC(C)=CCC/C(C)=C/CNC(=O)C[C@H]1C[C@H](C(=O)N2CCOCC2)[C@@]2(C)c3[nH]c4ccc(Cl)cc4c3CCN2C1=O,10µM*,18µM*,4%,?,i,13µM*,?,13µM*,-20%
CCOC(=O)c1ccc2c(c1)nc(C1CCN(S(=O)(=O)c3cccs3)CC1)n2CC,?,-17%,?,-9%,?,?,?,-10%,25%
c1cc2c(cc1Nc1nc(CN3CCOCC3)nc3sc4c(c13)CCCC4)CCC2,·,·,·,28%,·,·,·,·,·
O=S(=O)(Nc1cc(Cl)ccc1-n1cncn1)c1cc(Br)ccc1Br,10µM*,-42%,?,?,?,21µM*,?,21µM*,41%
COc1ccc(CN2CC(=O)N(c3cccc(Cl)c3)[C@@H]3CS(=O)(=O)C[C@@H]32)cc1OC,·,·,·,-49%,·,·,·,·,·
COc1ccc(C)cc1COc1ccc(C#N)cc1OC,·,·,·,-29%,·,·,·,·,·
CCC(CO)NCc1sccc1C (centres undefined),7%,15%,·,319%,?,·,·,·,·
CCN1CCN(Cc2c(OC)ccc3ccccc23)CC1,-3%,-2%,1%,-27%,i,·,·,·,·
COc1ccc(-c2csc(C(O)(c3ccccc3)C(F)(F)F)n2)cc1 (centres undefined),?,-78%,?,?,?,·,·,·,·
COc1cc2ccccc2cc1C(=O)N1CCN(c2nc3c(F)cccc3s2)CC1,19%,16%,·,-23%,·,·,·,·,·
O=C(c1ccco1)N1CCCC(c2nc(-c3ccc(S(=O)(=O)NCc4ccccc4)cc3)no2)C1 (centres undefined),?,-69%,28µM*,-8%,?,15µM*,?,-22%,41%
O=C(N/N=C/c1ccc(O)c(O)c1)NC12CC3CC(CC(C3)C1)C2,-7%,-34%,-15%,0%,i,·,·,·,·
Cc1cc(C)n(CCc2nc(-c3ccco3)cs2)n1,?,15%,15%,?,i,·,·,·,·
COC(=O)C(C)Sc1ccccc1C(=O)O (centres undefined),·,·,·,16%,·,·,·,·,·
CCCNC(=O)[C@@H]1Cc2cn(Cc3ccncc3)c3cccc(c23)[C@H](CC(C)C)N1,·,·,·,0%[176 µM],·,·,·,·,·
COc1ccc(C)cc1C(C)NC(=O)c1ccc2c(c1)OCO2 (centres undefined),·,·,·,12%,·,·,·,·,·
CCOc1ncccc1C(=O)Nc1ccc(S(=O)(=O)NC2=NCCCCC2)cc1,9%,4%,13%,0%,i,·,·,·,·
CCCCNc1c(-c2ccc(OC)c(SC3CCCCC3)c2)nc2cc(C)ccn12,20µM*,-50%,?,?,?,?,?,16µM*,35%
CN1[C@@H](CCC(=O)NCc2cccs2)CNC(=O)[C@@H]2[C@H]1CCN2Cc1ccc(C(F)(F)F)cc1,·,·,·,39%,·,·,·,·,·
O=C(NCC(c1ccco1)N1CCc2ccccc21)C(=O)Nc1ccc(F)cc1F (centres undefined),?,9%,-14%,?,?,13µM*,0%,12µM*,-2%
O=C(NC1CCCCC1)[C@@H]1C[C@@H](O)CN1C1CCN(C(=O)c2cc(F)ccc2F)CC1,·,·,·,30%,·,·,·,·,·
S=C(Nc1ccc(Br)cc1)NC1CCCCC1,10µM*,-45%,51%,?,i,?,?,?,10%
CCS(=O)(=O)c1ncc(Cl)c(C(=O)Nc2ccc(S(=O)(=O)N3CCCC(C)C3)cc2)n1 (centres undefined),4.5µM*,4.5µM*,8.9µM*,-6%,8.9µM*,4.1µM*,5.2µM*,2.6µM*,7.3µM*
CC(NC(=O)C(C)(C)C)C(=O)NCC1CC1 (centres undefined),·,·,·,7%,·,·,·,·,·
CC(C)C[C@H]1CN=C(Nc2ccccc2)N1CCc1cccc(F)c1,7.1µM*,-26%,-31%,·,i,5.8µM*,?,13µM*,54%
SMILES,TGFb SMAD3 inh,HepG2 tox-1,ATXN2 expr inh,12-LOX inh,S2 tox,TGFb confirm,HepG2 tox-2,CCL64 TGFb inh,COP TGFb inh
COc1ccc(-c2cc(-c3c(O)c(OC)c4occc4c3OC)[nH]n2)cc1OC,7.9µM*,-29%,2%,-20%[57.4 µM],i,?,?,?,61%
CCCC[C@H]1COCCS(=O)(=O)N1Cc1ccc(Br)cc1,10µM*!,0%,-18%,-9%,i,?,-17%,?,16%
CCCC(C)NC(=O)c1cccc2c(C)c(C)[nH]c12 (centres undefined),·,·,·,1%,·,·,·,·,·
Cc1ccc(-c2ccc3c(c2)O[C@H](CN(C)C(=O)Nc2ccc(C(F)(F)F)cc2)[C@H](C)CN([C@H](C)CO)S3(=O)=O)cc1,22µM*,-14%,0%,-2%,?,18µM*,?,?,47%
COCc1ccc(C(=O)Nc2ccc(NC(C)=O)cc2C(F)(F)F)cc1,·,·,·,-2%,·,·,·,·,·
COc1cccc(/C=C/c2nc3ccccc3o2)c1OC(C)C,·,·,·,46%,·,·,·,·,·
Cc1cc(C(=O)N/N=C/c2ccc3c(c2)OCO3)c(C)o1,-2%,-20%,4%,-1%,i,·,·,·,·
CCN(CC)c1ccc(/C=C/c2ccc3ccc(OC)cc3[n+]2CC)cc1,6.3µM*,-10%,·,?,·,2.9µM*,?,2.6µM*,25%
O=C(Nc1cccc([N+](=O)[O-])c1)c1cc2ccccc2cc1O,4µM*,-39%,?,?,?,6.5µM*,4.1µM*,4.6µM*,61%
c1ccc2sc(C3CCN(Cc4nnnn4Cc4ccc5c(c4)OCO5)CC3)nc2c1,14µM*,-29%,-19%,-18%,i,?,-21%,27%,-5%
